Measured values published in the supplement of paper PMC12350171.
Structures can show the parent of a compound that is named as a salt.

Assays:
Conditions in all cases: 20 µM
[1] = tested on: Salmonella enterica typhimurium; assay: growth AUC normalised to DMSO control (fraction of control); higher = less growth inhibition, active = hit call of the paper
Outline: (§1)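 Three biological replicates were carried out, with OD578 read hourly for 24 h. Before inoculation at a starting OD578 of 0.01, pathogens were passaged anaerobically twice; plates were pre-reduced mGAM containing 20 μM compound and 1% DMSO, sealed with breathable membranes, and the Haemophilus parainfluenzae medium carried added hemin and NAD. Area under each growth curve was calculated by the trapezoidal rule up to the exponential-to-stationary transition and normalised to DMSO controls on the same plate.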

Shigella flexneri = assay: as above
Outline: as §1

Vibrio cholerae = assay: as above
Outline: as §1

[2] = tested on: Yersinia pseudotuberculosis; assay: as above
Outline: as §1

P. vulgatus RND KO = assay: growth AUC normalised to DMSO control (median) (fraction of control); higher = less growth inhibition, active = hit call of the paper
Outline: (§2)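 In 96-well plates of mGAM seeded at OD578 0.01, strains that had been passaged twice overnight without oxygen were exposed to approved-drug library compounds at 20 μM with 1% DMSO. Hourly OD578 readings were taken for 24 h in an anaerobic incubator. The trapezoidal-rule area under the curve, with curves truncated at entry into stationary phase, was expressed relative to same-plate vehicle wells as the median of three biological replicates.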

P. vulgatus WT = assay: as above
Outline: as §2

[3] = tested on: S. enterica typhimurium WT; assay: as above
Outline: as §2

[4] = tested on: S. enterica typhimurium tolC KO; assay: as above
Outline: as §2

Measured: growth AUC normalised to DMSO control
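Throughout, for growth AUC normalised to DMSO control (median): active when median AUC fell below 0.1.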

N=c1nc(N2CCCCC2)cc(N)n1O [Minoxidil]
inactive: [1] 1 | Shigella flexneri 1.03 | Vibrio cholerae 1.01 | [2] 0.974 | P. vulgatus RND KO 0.992 | P. vulgatus WT 1.01 | [3] 0.981 | [4] 1.01

CCOC(=O)[C@H](CCc1ccccc1)N[C@H]1CCc2ccccc2N(CC(=O)O)C1=O [Benazepril hydrochloride]
inactive: [1] 0.981 | Shigella flexneri 0.996 | Vibrio cholerae 1.01 | [2] 0.975 | P. vulgatus RND KO 1 | P. vulgatus WT 1 | [3] 1 | [4] 1

CC(=O)OC(C)C[N+](C)(C)C (configuration not stated) [Methacholine chloride]
inactive: [1] 0.992 | Shigella flexneri 0.939 | Vibrio cholerae 0.99 | [2] 0.983 | P. vulgatus RND KO 0.991 | P. vulgatus WT 1 | [3] 0.991 | [4] 1

CCCC(CCC)C(=O)O [Valproic acid]
inactive: [1] 1.01 | Shigella flexneri 1.02 | Vibrio cholerae 1.05 | [2] 1.01 | P. vulgatus RND KO 1.06 | P. vulgatus WT 1.07 | [3] 1 | [4] 1.01

Cc1cc(C(=O)NNCc2ccccc2)no1 [Isocarboxazid]
inactive: [1] 0.994 | Shigella flexneri 1.02 | Vibrio cholerae 1.03 | [2] 0.996 | P. vulgatus RND KO 1.05 | P. vulgatus WT 1.05 | [3] 0.998 | [4] 0.993

CN(C)[C@@H]1C(=O)C(C(=O)NCNCCCC[C@H](N)C(=O)O)=C(O)[C@@]2(O)C(=O)C3=C(O)c4c(O)cccc4[C@@](C)(O)[C@H]3C[C@@H]12 [Lymecycline]
inactive: Shigella flexneri 0.947 | [2] 1.01 | P. vulgatus RND KO 0.779 | P. vulgatus WT 0.835 | [3] 0.94 | [4] 0.94
active: [1] 0.903 | Vibrio cholerae 0.448

CC[C@H]1OC(=O)[C@H](C)[C@@H](O[C@H]2C[C@@](C)(OC)[C@@H](O)[C@H](C)O2)[C@H](C)[C@@H](O[C@@H]2O[C@H](C)C[C@H](N(C)C)[C@H]2O)[C@](C)(OC)C[C@@H](C)C(=O)[C@H](C)[C@@H](O)[C@]1(C)O [Clarithromycin]
active: [1] 0.688 | Shigella flexneri 0.508 | Vibrio cholerae 0.0231 | [2] 0.799 | P. vulgatus RND KO 0.0127 | P. vulgatus WT 0.0156 | [4] 0.00712
inactive: [3] 0.744

CC[N+](C)(CC)CCOC(=O)C1c2ccccc2Oc2ccccc21 [Methantheline bromide]
inactive: [1] 1 | Shigella flexneri 1.01 | Vibrio cholerae 0.973 | [2] 1 | P. vulgatus RND KO 0.972 | P. vulgatus WT 0.981 | [3] 1 | [4] 0.995

Nc1nc(=S)c2ncn([C@@H]3O[C@H](CO)[C@@H](O)[C@H]3O)c2[nH]1 [Thioguanosine]
active: [1] 0.828 | Shigella flexneri 0.0952 | [2] 0.826
inactive: Vibrio cholerae 0.957 | P. vulgatus RND KO 1.03 | P. vulgatus WT 1.06 | [3] 0.849 | [4] 0.779

C[C@@H]1C[C@H]2[C@@H]3C[C@H](F)C4=CC(=O)C=C[C@]4(C)[C@@]3(Cl)[C@@H](O)C[C@]2(C)[C@H]1C(=O)COC(=O)C(C)(C)C [Clocortolone pivalate]
active: P. vulgatus RND KO 0.0165 | P. vulgatus WT 0.0896
inactive: [1] 1.03 | Shigella flexneri 1.06 | Vibrio cholerae 1.12 | [2] 1.05 | [3] 1.01 | [4] 1.04

CC(C)(C)C(=O)OCOC(=O)[C@@H]1N2C(=O)[C@@H](NC(=O)[C@H](N)c3ccccc3)[C@H]2SC1(C)C [Pivampicillin]
inactive: [1] 0.97 | Shigella flexneri 1.01 | Vibrio cholerae 0.987 | P. vulgatus RND KO 1.01 | P. vulgatus WT 1.02 | [3] 0.993 | [4] 1
active: [2] 0.818

CN(C)CCOC(C)(c1ccccc1)c1ccccn1 (configuration not stated) [Doxylamine succinate]
inactive: [1] 0.982 | Shigella flexneri 1.01 | Vibrio cholerae 1 | [2] 0.996 | P. vulgatus RND KO 0.981 | P. vulgatus WT 0.993 | [3] 0.986 | [4] 0.999

CCCNC(=O)NS(=O)(=O)c1ccc(Cl)cc1 [Chlorpropamide]
inactive: [1] 1 | Shigella flexneri 1.02 | Vibrio cholerae 1.01 | [2] 0.996 | P. vulgatus RND KO 1.02 | P. vulgatus WT 1.06 | [3] 1.01 | [4] 1.04

NS(=O)(=O)c1cc2c(cc1Cl)N=C(CSCc1ccccc1)NS2(=O)=O [Benzthiazide]
inactive: [1] 0.998 | Shigella flexneri 0.958 | Vibrio cholerae 0.947 | [2] 1.01 | P. vulgatus RND KO 0.99 | P. vulgatus WT 0.992 | [3] 1.01 | [4] 0.996

CC(=O)O[C@H]1C[C@@]2(C)[C@@H](C[C@@H](O)[C@H]3[C@@]4(C)CC[C@@H](O)[C@@H](C)[C@@H]4CC[C@@]32C)/C1=C(\CCC=C(C)C)C(=O)O [Fusidic acid sodium salt]
active: [2] 0.824 | P. vulgatus RND KO 0.0166 | P. vulgatus WT 0.0143 | [4] 0.0407
inactive: [1] 0.997 | Shigella flexneri 0.974 | Vibrio cholerae 0.927 | [3] 0.989

CN(C)CCC=C1c2ccccc2COc2ccccc21 [Doxepin hydrochloride]
inactive: [1] 1 | Shigella flexneri 0.977 | Vibrio cholerae 0.899 | [2] 0.994 | P. vulgatus RND KO 0.976 | P. vulgatus WT 0.962 | [3] 0.997 | [4] 0.977

OC(CCN1CCCCC1)(c1ccccc1)c1ccccc1 [Pridinol methanesulfonate salt]
inactive: [1] 0.993 | Shigella flexneri 1.02 | Vibrio cholerae 1.07 | [2] 0.988 | P. vulgatus RND KO 0.963 | P. vulgatus WT 0.953 | [3] 0.991 | [4] 0.994

CCN(CC)CCCC(C)Nc1ccnc2cc(Cl)ccc12 (configuration not stated) [Chloroquine diphosphate]
inactive: [1] 0.997 | Shigella flexneri 0.982 | Vibrio cholerae 1.01 | [2] 1.01 | P. vulgatus RND KO 1.02 | P. vulgatus WT 1.02 | [3] 1 | [4] 1

COc1ccc(C(=O)NCc2cccnc2)cc1C(=O)NCc1cccnc1 [Picotamide monohydrate]
inactive: [1] 0.989 | Shigella flexneri 0.968 | Vibrio cholerae 0.992 | [2] 0.984 | P. vulgatus RND KO 1 | P. vulgatus WT 1.01 | [3] 0.995 | [4] 0.998

C[C@]12CC[C@@H]3c4ccc(O)cc4C[C@@H](CCCCCCCCC[S+]([O-])CCCC(F)(F)C(F)(F)F)[C@H]3[C@@H]1CC[C@@H]2O (some centres not stated) [Fulvestrant]
inactive: [1] 1.01 | Shigella flexneri 1.09 | Vibrio cholerae 1.01 | [2] 0.994 | P. vulgatus RND KO 1.05 | P. vulgatus WT 1.02 | [3] 1.02 | [4] 0.998

O=C(COc1ccc(Cl)cc1)N1CCN(Cc2ccc3c(c2)OCO3)CC1 [Fipexide hydrochloride]
inactive: [1] 0.987 | Shigella flexneri 0.971 | Vibrio cholerae 0.875 | [2] 0.992 | P. vulgatus RND KO 1 | P. vulgatus WT 0.966 | [3] 0.995 | [4] 0.942

C[C@H]1C[C@H]2[C@@H]3CCC4=CC(=O)C=C[C@]4(C)[C@@]3(F)[C@@H](O)C[C@]2(C)[C@@]1(O)C(=O)CO [Betamethasone]
inactive: [1] 0.985 | Shigella flexneri 0.957 | Vibrio cholerae 0.979 | [2] 0.988 | P. vulgatus RND KO 0.986 | P. vulgatus WT 0.98 | [3] 1 | [4] 0.991

Nc1ccc(S(=O)(=O)Nc2ccccn2)cc1 [Sulfapyridine]
inactive: [1] 0.986 | Shigella flexneri 0.95 | Vibrio cholerae 0.984 | [2] 0.994 | P. vulgatus RND KO 1.01 | P. vulgatus WT 1 | [3] 0.998 | [4] 1

CO/N=C(\C(=O)N[C@@H]1C(=O)N2C(C(=O)O)=C(C[N+]3(C)CCCC3)CS[C@H]12)c1csc(N)n1 [Cefepime hydrochloride]
active: [1] 0.00376 | Shigella flexneri 0.0351 | Vibrio cholerae 0.178 | [2] 0.049 | P. vulgatus RND KO 0.0104 | P. vulgatus WT 0.0103 | [3] 0.00386 | [4] 0.00189

Cc1c(NC(=O)c2cccnc2)c(=O)n(-c2ccccc2)n1C [Nifenazone]
inactive: [1] 0.976 | Shigella flexneri 1 | Vibrio cholerae 1.01 | [2] 1.01 | P. vulgatus RND KO 0.997 | P. vulgatus WT 1 | [3] 1.01 | [4] 0.996

Nc1c2c(nc3ccccc13)CCCC2 [Tacrine hydrochloride]
inactive: [1] 0.995 | Shigella flexneri 1.03 | Vibrio cholerae 1.02 | [2] 0.98 | P. vulgatus RND KO 0.999 | P. vulgatus WT 1.06 | [3] 0.986 | [4] 0.992

CO[C@@]1(NC(=O)C2SC(=C(C(N)=O)C(=O)O)S2)C(=O)N2C(C(=O)O)=C(CSc3nnnn3C)CS[C@@H]21 (some centres not stated) [Cefotetan]
active: [1] 0.00234 | Shigella flexneri 0.0192 | Vibrio cholerae 0.186 | [2] 0.0842 | P. vulgatus RND KO 0.0118 | P. vulgatus WT 0.0068 | [3] 0.00563 | [4] 0.00413

c1ccc2[nH]c(-c3cscn3)nc2c1 [Tiabendazole]
inactive: [1] 0.97 | Shigella flexneri 0.954 | Vibrio cholerae 0.956 | [2] 0.975 | P. vulgatus RND KO 0.971 | P. vulgatus WT 0.971 | [3] 1 | [4] 0.995

CC1Cc2ccccc2N1NC(=O)c1ccc(Cl)c(S(N)(=O)=O)c1 (configuration not stated) [Indapamide]
inactive: [1] 1 | Shigella flexneri 0.985 | Vibrio cholerae 1.01 | [2] 0.992 | P. vulgatus RND KO 0.999 | P. vulgatus WT 1.02 | [3] 1 | [4] 0.988
